40 compounds from PubChem BioAssay (NCI) can be followed below.

The panel holds about 79,000 compounds, 15% with a hit somewhere; the sample as a whole holds those more often. Activity calls are given as the source filed them. No stated cut-off is given here; in the data, active means growth inhibition above about 70%; inactive means the rest.

The nature of the first experiment: NCI Yeast Anticancer Drug Screen. Data for the rad50 strain (AID 155).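 Further: 0% = growth of vehicle-only cultures of the same strain.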 Conditions: S. cerevisiae rad50 strain growth inhibition; at 50.0 µM; hits give high values. A digest of the protocol: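 DNA repair mutant yeast, compound exposure, growth read-out; inhibition is taken relative to vehicle.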
Take `CC(O)C(=O)NN` (stereo not given): the growth inhibition is 0.75% (inactive).
`COCC(=O)c1ccccc1`: the growth inhibition was 14.3% (inactive).
With `O=C1C2=C(Nc3cc([N+](=O)[O-])ccc3N2)OC1c1ccc2c(c1)OCO2` (stereo not given), the growth inhibition was -10.4% (inactive).
For the compound `N#CSC1C=CS(=O)(=O)C1` (stereo not given), the growth inhibition is 44.6% (inactive).
On the same count and under the same terms, the same measure for `CN(C)CCN(C=O)CCN(C)C`: 9.85% (inactive); for `CC1(C)CC23C4COC(=O)C2CCC1C3CC4=O` (stereo not given): -7.25% (inactive).
Still for that read-out and setting: the result for `CC(=O)[CH-]C(=O)c1ccccc1.CC(=O)[CH-]C(=O)c1ccccc1.CC[C@H](/C=C/C(C)[C@H]1CCC2[C@@H]3CC=C4C[C@@H]([O-])CC[C@]4(C)C3CC[C@@]21C)C(C)C.CC[O-].[Ti+4]` (stereo not given in full) reads 8% (inactive).
Same read-out and setting: the same measure for `O=C(CO)c1ccccc1`: -11.9% (inactive).
In the case of `CC1(C)CC(=O)C(/C=N/C(=S)NC2CCCCC2)=C(O)C1`, the growth inhibition was -13.2% (inactive).
Same read-out and setting: the same measure for `CCNC(=O)C1CC2C=CC1C2` (stereo not given): -1.25% (inactive).
As to `Cc1cc(NC(=O)N(CCCl)N=O)c(C)cc1NC(=O)c1ccccc1`, the growth inhibition was 24.5% (inactive).
The same measure, in the same setting: the same measure for `CC(=O)C1(C(C)=O)OC2c3ccccc3C=CN2C=C1C=O` (stereo not given): 6.6% (inactive); for `COc1ccccc1-c1coc2c(ccc3oc(C(C)C)cc32)c1=O`: -19.2% (inactive); for `COc1cc(O)c(C(C)c2ccccc2)cc1N=O` (stereo not given): -9.45% (inactive).
On the same count and under the same terms, the result for `O=C(NC(=S)OC1CCCC1OC(=S)NC(=O)c1ccccc1)c1ccccc1` (stereo not given) reads -21.5% (inactive).
On the same count and under the same terms, the result for `CCOC(=O)c1ccccc1Nc1c(C(=O)OCC)cnc2cc3c(cc12)OCO3` reads -13.8% (inactive); that for `CC(=O)Nc1ccc(S(=O)(=O)NC(=O)NC(C)C)cc1`, -4.2% (inactive); that for `CCOC(=O)/C=C/SCC(N)C(=O)OCC` (stereo not given), -14.4% (inactive).
In the case of `CSc1ncc2c(C#N)c3ccccn3c(=O)c2n1`, the growth inhibition is 6.65% (inactive).
Still for that read-out and setting: the same measure for `CC(=O)c1c(C)cc(C)nc1C`: 14.8% (inactive).
Regarding `S=C(N/N=C/c1ccc(Cl)cc1Cl)NC1CCc2ccccc21` (stereo not given), the growth inhibition is -12.3% (inactive).
On the same count and under the same terms, the same measure for `CC1CC(=O)Nc2ncccc2N1` (stereo not given): 5.75% (inactive); for `CN(C)C1=CC(=O)NC(c2ccccc2)C1` (stereo not given): -10.6% (inactive); for `c1ccc(C2=NN(c3ccccc3)C3C4CCC(C4)C23)cc1` (stereo not given): -5.6% (inactive).
On the same count and under the same terms, the same measure for `CN(C)c1ccc(/C=C2\CCOC2=O)cc1`: 38.1% (inactive); for `O=[N+]([O-])C(/C=N/Nc1ccccc1)/C=N/Nc1ccccc1`: -5.95% (inactive).
As to `NNc1nnnc2ccccc12`, the growth inhibition is 14.2% (inactive).
Still for that read-out and setting: the result for `COc1ccc(CCC2(C)OCCCO2)cc1` reads 9.75% (inactive); that for `Nc1[nH]c(=S)[nH]c(=O)c1NS(=O)(=O)c1ccccc1`, 3.65% (inactive); that for `c1cncc(-c2c3ccccc3cc3ccccc23)c1`, 22.3% (inactive).
In the case of `O=C(C(=Cn1c(=O)cc[nH]c1=S)C(=O)c1ccccc1)c1ccccc1`, the growth inhibition was -14.7% (inactive).
Consider `CC(=O)OCCC(OC(C)=O)c1ccccn1` (stereo not given), for which the growth inhibition was -13.9% (inactive).
The same measure, in the same setting: the same measure for `CCCC/C(=N/O)c1ccccc1`: 7.4% (inactive).
On the same count and under the same terms, the result for `COc1cc2c(cc1OCc1ccccc1)NC(=O)C2` reads 0.5% (inactive); that for `Nc1cc(Br)cc2c1-c1ccc(Br)cc1C2=O`, 15.1% (inactive).
Same read-out and setting: the result for `CCNC(=O)c1ccccc1C(=O)c1ccccc1` reads -4.55% (inactive); that for `CC1=NN(C(=O)CC(=O)N(C(=O)c2ccccc2Cl)c2ccc(C)cc2)C(=O)C1N=Nc1ccc([N+](=O)[O-])cc1` (stereo not given), 46.2% (inactive); that for `CC(=O)N1CCN(c2ccccc2Cl)CC1`, -10% (inactive).
As for `COC1=CCC=C(C(C)(C)C)C1`, the growth inhibition is -45.8% (inactive).
The same measure, in the same setting: the result for `COc1cc(CCNC2=CC(=O)c3ncccc3C2=O)ccc1O` reads 31.6% (inactive).

The nature of the next experiment: NCI Yeast Anticancer Drug Screen. Data for the mec2-1 strain (AID 157). The note with it: S. cerevisiae mec2-1 strain, at 50.0 µM, hits give high values. In short, it runs like this: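 Test agents were screened against the mec2-1 yeast strain, with defined DNA repair or cell cycle alteration. Growth was scored as inhibition against vehicle-only controls.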
`CC(O)C(=O)NN` (stereo not given): the growth inhibition was -17.7% (inactive).
Same read-out and setting: the result for `COCC(=O)c1ccccc1` reads 1.7% (inactive); that for `O=C1C2=C(Nc3cc([N+](=O)[O-])ccc3N2)OC1c1ccc2c(c1)OCO2` (stereo not given), -16.9% (inactive).
For the compound `N#CSC1C=CS(=O)(=O)C1` (stereo not given), the growth inhibition is 4.05% (inactive).
The same measure, in the same setting: the result for `CN(C)CCN(C=O)CCN(C)C` reads 3.95% (inactive); that for `CC1(C)CC23C4COC(=O)C2CCC1C3CC4=O` (stereo not given), -18.1% (inactive).
Still for that read-out and setting: the result for `CC(=O)[CH-]C(=O)c1ccccc1.CC(=O)[CH-]C(=O)c1ccccc1.CC[C@H](/C=C/C(C)[C@H]1CCC2[C@@H]3CC=C4C[C@@H]([O-])CC[C@]4(C)C3CC[C@@]21C)C(C)C.CC[O-].[Ti+4]` (stereo not given in full) reads -4.6% (inactive); that for `O=C(CO)c1ccccc1`, 10.3% (inactive).
The same measure, in the same setting: the same measure for `CC1(C)CC(=O)C(/C=N/C(=S)NC2CCCCC2)=C(O)C1`: -20.1% (inactive); for `CCNC(=O)C1CC2C=CC1C2` (stereo not given): 2.1% (inactive); for `Cc1cc(NC(=O)N(CCCl)N=O)c(C)cc1NC(=O)c1ccccc1`: -22.5% (inactive).
Regarding `CC(=O)C1(C(C)=O)OC2c3ccccc3C=CN2C=C1C=O` (stereo not given), the growth inhibition is 1.35% (inactive).
On the same count and under the same terms, the result for `COc1ccccc1-c1coc2c(ccc3oc(C(C)C)cc32)c1=O` reads 20% (inactive); that for `COc1cc(O)c(C(C)c2ccccc2)cc1N=O` (stereo not given), -11.6% (inactive).
Still for that read-out and setting: the same measure for `O=C(NC(=S)OC1CCCC1OC(=S)NC(=O)c1ccccc1)c1ccccc1` (stereo not given): -12.6% (inactive).
Same read-out and setting: the same measure for `CCOC(=O)c1ccccc1Nc1c(C(=O)OCC)cnc2cc3c(cc12)OCO3`: 3.95% (inactive); for `CC(=O)Nc1ccc(S(=O)(=O)NC(=O)NC(C)C)cc1`: -26.4% (inactive).
Take `CCOC(=O)/C=C/SCC(N)C(=O)OCC` (stereo not given): the growth inhibition was -1.45% (inactive).
Take `CSc1ncc2c(C#N)c3ccccn3c(=O)c2n1`: the growth inhibition was -7% (inactive).
The same measure, in the same setting: the same measure for `CC(=O)c1c(C)cc(C)nc1C`: -12.2% (inactive); for `S=C(N/N=C/c1ccc(Cl)cc1Cl)NC1CCc2ccccc21` (stereo not given): 20.5% (inactive); for `CC1CC(=O)Nc2ncccc2N1` (stereo not given): -4.2% (inactive).
Still for that read-out and setting: the same measure for `CN(C)C1=CC(=O)NC(c2ccccc2)C1` (stereo not given): -17.4% (inactive); for `c1ccc(C2=NN(c3ccccc3)C3C4CCC(C4)C23)cc1` (stereo not given): 8.15% (inactive); for `CN(C)c1ccc(/C=C2\CCOC2=O)cc1`: 11.8% (inactive).
Still for that read-out and setting: the same measure for `O=[N+]([O-])C(/C=N/Nc1ccccc1)/C=N/Nc1ccccc1`: -8.3% (inactive); for `NNc1nnnc2ccccc12`: 1.1% (inactive); for `COc1ccc(CCC2(C)OCCCO2)cc1`: -0.65% (inactive).
`Nc1[nH]c(=S)[nH]c(=O)c1NS(=O)(=O)c1ccccc1`: the growth inhibition is -1.6% (inactive).
For the compound `c1cncc(-c2c3ccccc3cc3ccccc23)c1`, the growth inhibition was -16% (inactive).
Still for that read-out and setting: the result for `O=C(C(=Cn1c(=O)cc[nH]c1=S)C(=O)c1ccccc1)c1ccccc1` reads -19.4% (inactive); that for `CC(=O)OCCC(OC(C)=O)c1ccccn1` (stereo not given), -13.1% (inactive); that for `CCCC/C(=N/O)c1ccccc1`, 0.7% (inactive).
With `COc1cc2c(cc1OCc1ccccc1)NC(=O)C2`, the growth inhibition is 20.2% (inactive).
Same read-out and setting: the result for `Nc1cc(Br)cc2c1-c1ccc(Br)cc1C2=O` reads -10.6% (inactive).
In the case of `CCNC(=O)c1ccccc1C(=O)c1ccccc1`, the growth inhibition is 1.2% (inactive).
The same measure, in the same setting: the same measure for `CC1=NN(C(=O)CC(=O)N(C(=O)c2ccccc2Cl)c2ccc(C)cc2)C(=O)C1N=Nc1ccc([N+](=O)[O-])cc1` (stereo not given): 29.9% (inactive); for `CC(=O)N1CCN(c2ccccc2Cl)CC1`: -17.2% (inactive).
For `COC1=CCC=C(C(C)(C)C)C1`, the growth inhibition is -22.6% (inactive).
Take `COc1cc(CCNC2=CC(=O)c3ncccc3C2=O)ccc1O`: the growth inhibition is 34% (inactive).
